Experimental findings from the OligoGym collection are described below.
Note: reference of the scale not given here.

In the first assay the target is PSMD14. Description: pooled miR-30 sensor sort-seq; sequence = guide strand. To be noted: shRNA.
TTCTTCTACAGCCTTATTGTAA came in with a sensor-assay potency score (higher = more potent) of -1.22.
The same measure, in the same setting: the figure for TTTGTCTTGGTTCATGTCCTAA is -1.03; for TAACATTTTTAACAGTGCCAGG it is -1.43; for AAATTTAGCAACATCTTCTGTT it is 0.377.
The same measure, in the same setting: to TAGTCCATGAATTAATGCCTGG belongs -1.08.

The target in another assay is PSMG3. Described as above. To be noted: shRNA.
In turn, TTTGTGGTGAGCACAGGCTTGC displayed a sensor-assay potency score (higher = more potent) of -0.665.
The same measure, in the same setting: the figure for TCTTCTGCTTCGATATCACCAA is -0.805; for ATGGATGAGAGGCTCATCCTGC it is -1.3.
Same read-out and setting: to TTGTCCTTCACGGCCACGGCGA belongs -1.48.
Same read-out and setting: to TTCTCAAACACAAGCAACGATT belongs -1.54; to TAAAAAAGAAATTTCCTCCTAC, 0.923; to AACGCTACCAGGTTCTTTGCAA, 0.042.
In turn, TGAGACACAAACGCTACCAGGT returned a sensor-assay potency score (higher = more potent) of -0.363.
In the case of TTGAGACACAAACGCTACCAGG, the sensor-assay potency score (higher = more potent) was -0.891.
Still for that read-out and setting: the figure for TTCCAGCTTCTTGAGACACAAA is -1.35; for TCTGTTTCCAGCTTCTTGAGAC it is 0.0937; for TTTTGTGGTGAGCACAGGCTTG it is -0.949.

Another assay addresses PSPH. The description is as above. To be noted: shRNA.
In the case of AAAACCTGCATATTCACCGTTA, the sensor-assay potency score (higher = more potent) was found to be 0.263.
The same measure, in the same setting: to TTATCCTTGACTTGTTGCCTGA belongs -0.324.
In turn, TTAAAGTAGAATTTCAGCCTAT yielded a sensor-assay potency score (higher = more potent) of 0.23.
The same measure, in the same setting: to TGCTATGAGTCTCTGCACCTGC belongs 0.0571; to TCTTCTCTGATGACCGTGCTGT, 0.253.
On the same count and under the same terms, to TAACTTGTAAAAATTCATCTGA belongs 0.913; to TTTGGCGTTATCCTTGACTTGT, -1.02; to AACCTGAACATTTCGCTCCTGT, 0.681.
In the case of TAAGCAAACAGTATCAATCTGT, the sensor-assay potency score (higher = more potent) is 0.453.
The same measure, in the same setting: the figure for TTGCTCTGCTATGAGTCTCTGC is -0.739; for TCACTTTTCCTTTTCCACCAGA it is -0.287.

Another assay has as its target PSRC1. The description is as above. The settings on record: shRNA.
TATTTGTTCATTTCACTGCTGG showed a sensor-assay potency score (higher = more potent) of 0.584.
For TTCGAGTTGACAGAGAATCCGG, the sensor-assay potency score (higher = more potent) was found to be 0.0316.
Still for that read-out and setting: to TTGACAGAGAATCCGGAGGTAG belongs -1.05; to TCGGACAGGACTATCCTTCAGC, -0.556; to TCGAGTTGACAGAGAATCCGGA, 0.42.
Same read-out and setting: the figure for TAGGCTGAGCCTCACACCCTGG is -1.11; for TATCATTACTCCGGAGTCGAGG it is -0.921; for TCGCTGGGAAACAGGAACCTTG it is -1.78.
The same measure, in the same setting: to TCTGGAGTCACCAACACTGTTA belongs -0.586; to TTTGCTACTGAAGTCTTGCTTG, -0.274.
Sequence TTTCCCGCACTCTGTGTCCTGC yielded a sensor-assay potency score (higher = more potent) of -0.995.
